Assay results: PubChem BioAssay AID743421 (Vanderbilt Specialized Chemistry Center, 2014)

Target: Metabotropic glutamate receptor 6 (Homo sapiens) (UniProt O15303)
Test: mGlu6 agonist response modulation at 10 µM, profiling panel, selectivity assay for mGlu8/mGlu7 PAM project, cell-based, GIRK thallium flux, agonist curve fold shift (AID 743421)
Conditions: mGlu6/GIRK cells, thallium flux (Fluo Zn), agonist CRC fold shift, stronger effect = higher value

Metabotropic glutamate receptor 6 (Homo sapiens), sequence (O15303 whole entry, looked up): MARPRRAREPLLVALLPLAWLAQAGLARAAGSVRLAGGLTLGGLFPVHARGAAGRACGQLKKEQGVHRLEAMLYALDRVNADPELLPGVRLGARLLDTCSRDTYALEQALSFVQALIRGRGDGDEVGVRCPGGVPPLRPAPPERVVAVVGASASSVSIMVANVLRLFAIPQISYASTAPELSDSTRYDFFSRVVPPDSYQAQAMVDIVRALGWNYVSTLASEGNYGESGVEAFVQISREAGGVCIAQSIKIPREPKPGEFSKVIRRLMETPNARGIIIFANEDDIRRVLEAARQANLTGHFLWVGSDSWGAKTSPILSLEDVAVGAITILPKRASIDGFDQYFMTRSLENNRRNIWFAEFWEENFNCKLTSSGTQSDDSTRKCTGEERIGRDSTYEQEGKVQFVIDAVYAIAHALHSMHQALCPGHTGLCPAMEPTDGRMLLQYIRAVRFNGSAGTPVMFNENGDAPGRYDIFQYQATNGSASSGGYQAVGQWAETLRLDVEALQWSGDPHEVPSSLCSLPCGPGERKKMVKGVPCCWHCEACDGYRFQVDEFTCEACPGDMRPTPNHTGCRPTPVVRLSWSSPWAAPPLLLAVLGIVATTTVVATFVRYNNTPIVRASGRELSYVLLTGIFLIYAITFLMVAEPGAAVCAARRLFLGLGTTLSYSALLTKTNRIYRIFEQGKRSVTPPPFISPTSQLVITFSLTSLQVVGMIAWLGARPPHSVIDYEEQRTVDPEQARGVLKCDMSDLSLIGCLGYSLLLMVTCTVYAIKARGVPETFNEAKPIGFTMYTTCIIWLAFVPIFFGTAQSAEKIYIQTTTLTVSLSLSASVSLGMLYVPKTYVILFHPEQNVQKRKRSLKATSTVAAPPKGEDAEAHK

**Q.** How did the fold shift turn out when `COC(=O)c1ccc(-n2c(C)cc(C(=O)CSc3ccc(NC(C)=O)cc3)c2C)cc1` was run?
**A.** The fold shift was 2.59.
